In ChEMBL document CHEMBL1961873, “Compounds: GSK PKIS; Assays: Nanosyn kinase panel” (2012) one finds inhibition data, which are given here for 17 molecules.

Structures are written as SMILES.

The target in experiment [1] is 5'-AMP-activated protein kinase catalytic subunit alpha-2 (Homo sapiens) (UniProt P54646). Particulars: at 1 µM.
For experiment [2], the target named is T1, NUAK family SNF1-like kinase 1 (Homo sapiens) (UniProt O60285).
T1 sequence (whole entry): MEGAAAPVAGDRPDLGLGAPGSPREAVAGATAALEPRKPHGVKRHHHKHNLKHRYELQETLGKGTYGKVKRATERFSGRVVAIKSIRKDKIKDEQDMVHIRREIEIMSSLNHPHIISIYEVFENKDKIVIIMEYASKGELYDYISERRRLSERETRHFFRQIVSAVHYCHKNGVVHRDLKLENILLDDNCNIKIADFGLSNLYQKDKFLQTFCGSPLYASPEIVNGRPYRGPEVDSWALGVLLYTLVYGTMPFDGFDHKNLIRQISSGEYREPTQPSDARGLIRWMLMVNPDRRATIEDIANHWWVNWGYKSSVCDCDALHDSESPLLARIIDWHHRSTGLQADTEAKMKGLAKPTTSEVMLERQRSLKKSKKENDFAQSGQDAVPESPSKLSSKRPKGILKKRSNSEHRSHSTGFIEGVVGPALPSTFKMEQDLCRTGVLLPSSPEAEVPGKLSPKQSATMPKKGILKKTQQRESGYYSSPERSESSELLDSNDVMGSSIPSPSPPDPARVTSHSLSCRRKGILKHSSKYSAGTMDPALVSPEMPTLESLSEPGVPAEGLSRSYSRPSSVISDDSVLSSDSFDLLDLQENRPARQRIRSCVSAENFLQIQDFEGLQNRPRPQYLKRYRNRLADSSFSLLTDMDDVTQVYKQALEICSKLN
Conditions: at 0.1 µM.

Experiment [3] addresses T1, NUAK family SNF1-like kinase 1 (Homo sapiens). Particulars: at 1 µM.
Experiment [4] concerns the target T2, Serine/threonine-protein kinase BRSK1 (Homo sapiens) (UniProt Q8TDC3).
T2 sequence (whole entry): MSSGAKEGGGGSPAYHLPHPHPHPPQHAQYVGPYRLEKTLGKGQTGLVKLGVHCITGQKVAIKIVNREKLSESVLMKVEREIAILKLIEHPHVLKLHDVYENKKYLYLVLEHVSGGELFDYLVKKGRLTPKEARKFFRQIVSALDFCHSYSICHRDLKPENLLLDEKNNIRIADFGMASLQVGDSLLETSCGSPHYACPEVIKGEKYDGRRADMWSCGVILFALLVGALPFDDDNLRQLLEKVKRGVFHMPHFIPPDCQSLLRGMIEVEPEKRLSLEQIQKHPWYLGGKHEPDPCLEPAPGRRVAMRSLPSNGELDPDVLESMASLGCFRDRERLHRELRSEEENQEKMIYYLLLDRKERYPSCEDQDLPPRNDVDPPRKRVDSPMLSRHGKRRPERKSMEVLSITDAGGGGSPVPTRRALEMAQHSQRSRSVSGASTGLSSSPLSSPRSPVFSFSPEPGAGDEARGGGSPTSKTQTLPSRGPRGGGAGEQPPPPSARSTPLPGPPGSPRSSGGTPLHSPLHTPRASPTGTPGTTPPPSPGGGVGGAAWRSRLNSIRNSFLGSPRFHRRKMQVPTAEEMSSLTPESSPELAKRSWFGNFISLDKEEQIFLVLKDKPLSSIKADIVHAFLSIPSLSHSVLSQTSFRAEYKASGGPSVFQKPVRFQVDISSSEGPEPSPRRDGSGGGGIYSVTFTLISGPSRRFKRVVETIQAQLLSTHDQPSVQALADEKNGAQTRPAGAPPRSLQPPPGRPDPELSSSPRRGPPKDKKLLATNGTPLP
Particulars: at 0.1 µM.

The target of experiment [5] is T2, Serine/threonine-protein kinase BRSK1 (Homo sapiens). Conditions: at 1 µM.
Experiment [6] addresses T3, Serine/threonine-protein kinase BRSK2 (Homo sapiens) (UniProt Q8IWQ3).
T3 sequence (whole entry): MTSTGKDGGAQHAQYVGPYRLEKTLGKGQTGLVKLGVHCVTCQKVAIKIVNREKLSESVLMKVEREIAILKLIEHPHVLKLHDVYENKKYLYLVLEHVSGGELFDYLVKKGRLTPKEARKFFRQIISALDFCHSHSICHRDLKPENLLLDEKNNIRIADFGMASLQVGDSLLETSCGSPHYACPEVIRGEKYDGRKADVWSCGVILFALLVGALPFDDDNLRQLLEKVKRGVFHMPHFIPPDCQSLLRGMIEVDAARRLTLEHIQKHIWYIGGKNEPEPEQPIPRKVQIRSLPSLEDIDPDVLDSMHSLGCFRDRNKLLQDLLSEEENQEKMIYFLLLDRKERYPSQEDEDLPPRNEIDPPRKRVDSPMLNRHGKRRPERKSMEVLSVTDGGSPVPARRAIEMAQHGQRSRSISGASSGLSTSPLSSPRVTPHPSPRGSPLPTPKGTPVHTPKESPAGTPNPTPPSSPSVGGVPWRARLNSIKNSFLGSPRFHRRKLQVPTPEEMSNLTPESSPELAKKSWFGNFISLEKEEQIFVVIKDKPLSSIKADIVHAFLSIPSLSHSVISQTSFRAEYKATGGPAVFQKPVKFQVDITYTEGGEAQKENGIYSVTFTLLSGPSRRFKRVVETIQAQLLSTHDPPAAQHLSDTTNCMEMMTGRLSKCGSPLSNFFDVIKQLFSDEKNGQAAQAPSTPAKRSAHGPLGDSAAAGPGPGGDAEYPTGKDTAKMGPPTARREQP
Particulars: at 0.1 µM.

Experiment [7] addresses T3, Serine/threonine-protein kinase BRSK2 (Homo sapiens). Particulars: at 1 µM.
The target of experiment [8] is Calcium/calmodulin-dependent protein kinase type 1D (Homo sapiens) (UniProt Q8IU85). Particulars: at 0.1 µM.
Chain of Calcium/calmodulin-dependent protein kinase type 1D (Homo sapiens) (Q8IU85 whole entry, looked up): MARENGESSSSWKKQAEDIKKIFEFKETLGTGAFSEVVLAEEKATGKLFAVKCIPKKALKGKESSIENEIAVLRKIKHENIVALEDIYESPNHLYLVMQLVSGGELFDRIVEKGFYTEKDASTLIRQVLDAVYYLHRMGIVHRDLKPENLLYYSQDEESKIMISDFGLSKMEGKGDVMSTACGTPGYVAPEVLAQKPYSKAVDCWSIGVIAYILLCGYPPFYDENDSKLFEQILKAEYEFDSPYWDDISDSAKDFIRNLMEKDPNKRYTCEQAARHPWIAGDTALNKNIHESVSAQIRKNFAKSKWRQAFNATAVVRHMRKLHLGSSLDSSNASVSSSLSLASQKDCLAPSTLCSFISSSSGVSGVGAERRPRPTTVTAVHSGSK
The target is the same in experiment [9]. Particulars: at 1 µM.
For experiment [10], the target named is Calcium/calmodulin-dependent protein kinase type II subunit alpha (Homo sapiens) (UniProt Q9UQM7). Particulars: at 0.1 µM.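 Also: reported values are averages (mean inhibition of CAMK2A).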
Chain of Calcium/calmodulin-dependent protein kinase type II subunit alpha (Homo sapiens) (Q9UQM7 whole entry): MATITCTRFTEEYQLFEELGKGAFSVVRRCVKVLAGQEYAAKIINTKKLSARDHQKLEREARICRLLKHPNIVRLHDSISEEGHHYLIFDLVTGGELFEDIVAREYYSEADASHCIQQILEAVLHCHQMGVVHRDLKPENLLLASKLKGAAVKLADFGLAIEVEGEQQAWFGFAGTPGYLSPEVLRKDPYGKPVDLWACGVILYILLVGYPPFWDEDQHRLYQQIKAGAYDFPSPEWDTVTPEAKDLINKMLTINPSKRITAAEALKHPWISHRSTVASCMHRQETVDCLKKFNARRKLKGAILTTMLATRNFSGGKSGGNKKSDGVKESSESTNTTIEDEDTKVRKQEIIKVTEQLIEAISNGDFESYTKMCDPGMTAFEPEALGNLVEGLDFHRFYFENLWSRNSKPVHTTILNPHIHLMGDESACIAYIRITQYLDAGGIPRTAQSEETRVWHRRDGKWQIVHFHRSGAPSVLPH

Chain of 5'-AMP-activated protein kinase catalytic subunit alpha-2 (Homo sapiens) (P54646 whole entry, looked up): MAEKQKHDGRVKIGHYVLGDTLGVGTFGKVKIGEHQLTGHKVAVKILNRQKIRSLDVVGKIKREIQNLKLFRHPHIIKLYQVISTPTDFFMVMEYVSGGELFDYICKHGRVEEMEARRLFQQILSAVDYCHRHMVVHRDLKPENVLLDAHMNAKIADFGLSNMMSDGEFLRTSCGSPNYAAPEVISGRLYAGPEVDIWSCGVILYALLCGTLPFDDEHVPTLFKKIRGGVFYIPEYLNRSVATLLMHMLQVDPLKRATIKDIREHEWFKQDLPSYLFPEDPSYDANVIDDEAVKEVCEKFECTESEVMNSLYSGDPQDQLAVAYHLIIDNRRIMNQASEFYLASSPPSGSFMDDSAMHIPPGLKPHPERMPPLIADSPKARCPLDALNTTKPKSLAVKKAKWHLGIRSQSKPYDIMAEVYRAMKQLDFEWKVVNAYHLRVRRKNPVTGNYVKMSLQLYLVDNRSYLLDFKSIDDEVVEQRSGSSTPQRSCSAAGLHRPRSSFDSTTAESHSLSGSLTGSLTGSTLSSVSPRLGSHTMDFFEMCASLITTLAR

What is called inhibition is the drop in the measured response relative to a control, in per cent. Take `CCS(=O)(=O)c1ccc(OC)c(Nc2ncc(-c3cccc(OC)c3)o2)c1`: the inhibition in experiment [1] was 4.19%; in experiment [2] it was 2.41%; in experiment [3] it was 13.4%; in experiment [4] it was 1.53%; in experiment [5] it was -0.15%; in experiment [6], 0.33%. Besides, the inhibition in experiment [7] is 0.66%; in [8], 0.03%; in experiment [9], 1.97%; in [10] it was 2.7%.
In the case of `N#Cc1cccc(Nc2nccc(-c3cnn4ncccc34)n2)c1`, the inhibition in [1] is 12.5%; in experiment [2] it was 38.5%; in [3], 73.4%; in [4], 0.94%; in experiment [5], 7.19%; in [6], 2.94%. The inhibition in experiment [7] is 12.1%; in experiment [8] it was -0.83%; in [9] it was 3.54%; in experiment [10] it was 7.55%.
`CCn1c(-c2nonc2N)nc2ccc(F)cc21`: the inhibition in experiment [1] turned out to be 3.56%; in [2] it was 1.74%; in experiment [3], 2.03%; in experiment [4] it was 0.43%; in experiment [5] it was 1.87%; in experiment [6] it was 1.78%. In addition, the inhibition was 5.06% in experiment [7], 0.45% in experiment [8], -0.34% in experiment [9] and 4.39% in experiment [10].
Take `NS(=O)(=O)c1ccc(-c2cc3ccncc3cc2OCc2ccccc2)cc1`: the inhibition in [1] was 2.32%; in [2], -0.67%; in experiment [3], -0.08%; in experiment [4] it was -0.48%; in experiment [5], 0.47%; in experiment [6], 0.96%. The inhibition in experiment [7] was 2.69%; in experiment [8], -6.04%; in experiment [9], 0.65%; in experiment [10] it was 1.83%.
As for `NC(=O)c1cccc(Nc2nccc(Nc3cccc(F)c3)n2)c1`, the inhibition worked out at 3.97% in experiment [1]; 23% in [2]; 58.2% in experiment [3]; 1.64% in experiment [4]; 7.42% in experiment [5]; 0.1% in [6]. For the same molecule, the inhibition is 8.9% in experiment [7], 0.4% in experiment [8], 3.1% in [9] and 2.84% in experiment [10].
Turning to `COc1cc2ncnc(Nc3ccc(C)c(O)c3)c2cc1OC`, the inhibition amounted to 5.2% in experiment [1]; 7.16% in experiment [2]; 1.93% in [3]; 1.23% in experiment [4]; 3.78% in experiment [5]; 3.07% in experiment [6]. The inhibition is 6.2% in experiment [7], -0.09% in [8], 0.02% in experiment [9] and 2.98% in experiment [10].
In the case of `CN(C)CCCn1c(-c2nonc2N)nc2cnccc21`, the inhibition was 5.42% in experiment [1]; 3.04% in experiment [2]; -0.59% in [3]; 1.23% in experiment [4]; 0.57% in experiment [5]; 0.27% in experiment [6]. In addition, the inhibition in [7] was 1.19%; in experiment [8] it was 0.27%; in [9] it was -0.73%; in [10] it was 2.81%.
Consider `CCOc1nccc2c1nc(-c1nonc1N)n2CC`, for which the inhibition in experiment [1] was 4.98%; in experiment [2], 7.99%; in experiment [3], 12.8%; in experiment [4], 4.56%; in experiment [5] it was 14.7%; in experiment [6], 7.65%. Besides, the inhibition in experiment [7] was 18.3%; in experiment [8], 0.39%; in [9] it was -0.46%; in [10], 3.45%.
Take `CCn1c(-c2nonc2N)nc2c(C#CC(C)(C)O)nc(OCCNC)cc21`: the inhibition in experiment [1] is 3.94%; in [2], 1.05%; in experiment [3] it was 3.39%; in [4], 1.73%; in experiment [5], 0.16%; in experiment [6] it was 1.24%. Also, the inhibition was determined as 4.81% in experiment [7], 1.21% in [8], 2.06% in [9] and 3.99% in [10].
Regarding `COc1ccc(-c2nn3ncccc3c2-c2ccnc(Nc3cccc(C(F)(F)F)c3)n2)cc1`, the inhibition in [1] is 3.96%; in [2], 0.91%; in experiment [3] it was -0.63%; in [4] it was -0.24%; in [5], 1.65%; in experiment [6], 2.63%. Moreover, the inhibition in experiment [7] was 2.85%; in [8] it was 0.46%; in [9] it was 0.37%; in experiment [10] it was 2.25%.
As to `CN(C)C(=O)O[C@H]1CN[C@H](C#Cc2cc3ncnc(Nc4ccc(OCc5cccc(F)c5)c(Cl)c4)c3s2)C1`, the inhibition in [1] came out at 3.32%; in experiment [2] it was 1.87%; in experiment [3] it was 1.59%; in experiment [4] it was 2.39%; in experiment [5] it was 3.13%; in experiment [6] it was 2.38%. The inhibition in [7] turned out to be 2.85%; in [8], 0.05%; in [9], 0.1%; in experiment [10] it was 2.54%.
With `COC(=O)c1ccc2c(c1)C(=Cc1cc(Br)c(O)c(Br)c1)C(=O)N2`, the inhibition in experiment [1] was 4.79%; in [2], -1.29%; in [3], 2.73%; in [4], 3.81%; in experiment [5], 2.04%; in experiment [6], 0.42%. In addition, the inhibition in [7] was 5.14%; in experiment [8], 0.26%; in [9], 3.35%; in experiment [10], 2.97%.
Consider `C[C@@H](Oc1cc(-n2cnc3ccc(OCC4CCN(C)CC4)cc32)sc1C(N)=O)c1ccccc1C(F)(F)F`, for which the inhibition in experiment [1] turned out to be 14%; in experiment [2], 50.5%; in experiment [3], 76.6%; in experiment [4] it was 22.4%; in [5], 61.1%; in experiment [6], 33.9%. Further, the inhibition in experiment [7] is 74.5%; in experiment [8], 0%; in [9], 4.15%; in [10], -0.63%.
As for `Nc1ccc(C#Cc2cncnc2Nc2ccc(OCc3cccc(F)c3)c(Cl)c2)cc1`, the inhibition in experiment [1] is 2.03%; in experiment [2], 1.31%; in experiment [3], -1.87%; in [4] it was 1.62%; in experiment [5], 0.9%; in experiment [6], 1.82%. Also, the inhibition in [7] is 1.94%; in experiment [8] it was 0.26%; in [9] it was 0.65%; in experiment [10], 1.19%.
On to `Nc1nccc(-c2c(-c3ccc(F)cc3)ncn2CCCN2CCOCC2)n1`, for which the inhibition in [1] is 4.51%; in [2], 3.4%; in experiment [3] it was -1.7%; in [4], 0.99%; in experiment [5], -1.18%; in experiment [6] it was 0.6%. The inhibition in [7] is 1.72%; in [8], 0.27%; in experiment [9], -0.53%; in experiment [10], 2.67%.
`Cc1nc(-c2ccccc2)n2nc(NCCCN3CCOCC3)ncc12`: the inhibition in [1] is 4.91%; in [2], 0.66%; in experiment [3], 20.3%; in experiment [4] it was 1.1%; in [5] it was -0.76%; in experiment [6] it was 1.22%. The inhibition is 2.49% in experiment [7], 1.67% in experiment [8], 2.49% in experiment [9] and 2.42% in [10].
As to `Cc1cc(-c2ccccn2)cc(C)c1/C=C/c1cncc(-c2nn[nH]n2)c1`, the inhibition was 3.78% in [1]; 2.95% in experiment [2]; 6.85% in experiment [3]; 2.2% in experiment [4]; -0.86% in experiment [5]; 1.67% in experiment [6]. Moreover, the inhibition was found to be 3.37% in experiment [7], 0.06% in experiment [8], 0.67% in experiment [9] and 2.42% in experiment [10].
